Reference: PubChem BioAssay AID488789 (Broad Institute, 2010)
Entries with a potency or affinity are not part of this list. Inconclusive results are not listed. The source made the active and inactive calls.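 The calls were made as follows: active = samples whose fitted half-maximal inhibition concentration is no more than ten times the top valid dose tested; inconclusive = flat response between -70 and -30, or invalid curve fit; inactive = flat within 30 of zero, potency above limit, or signal rising.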

Biological target: Trypsin (Sus scrofa) (UniProt P00761)
Sequence (P00761 whole entry, looked up): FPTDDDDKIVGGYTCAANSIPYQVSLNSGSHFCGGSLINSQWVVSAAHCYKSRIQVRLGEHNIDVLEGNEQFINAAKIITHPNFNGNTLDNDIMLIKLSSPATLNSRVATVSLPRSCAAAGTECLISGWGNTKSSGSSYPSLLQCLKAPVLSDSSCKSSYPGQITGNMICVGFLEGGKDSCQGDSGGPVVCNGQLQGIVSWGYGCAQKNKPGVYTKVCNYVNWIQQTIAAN
Test: trypsin protease activity blockade – biochemical, quenched peptide fluorescence, cherry-pick, selectivity assay for Rce1 protease inhibitor project, dose response (AID 488789);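 also: more negative means stronger trypsin inhibition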
Conditions: porcine trypsin, quenched peptide cleavage fluorescence; series mostly up to 10 µM

outcome, inactive:
COc1ccccc1CC(=O)Nc1ccc2c(C)cc(=O)oc2c1, O=C(COC(=O)c1ccccc1Cc1ccccc1)NC1CCS(=O)(=O)C1 (configuration not stated), CCOc1ccc(-c2c(C(=O)N/N=C/c3cccs3)nnn2-c2nonc2N)cc1, CCn1c(COc2cccc(C)c2)nnc1SCC(=O)NC1CCCC1, CCCNC(=O)c1c(N)n(-c2ccc(S(N)(=O)=O)cc2)c2nc3ccccc3nc12, O=C(Nc1ccccc1N1CCOCC1)C1CCN(S(=O)(=O)c2ccc(F)cc2)CC1, CC(=O)c1c(C)oc2ccc(NS(=O)(=O)c3ccc(C(=O)O)cc3)cc12, CC(=O)OC1CCC2(C)C(COc3ccc4ccc(=O)oc4c3)C(C)(O)CCC2C1(C)C (configuration not stated), Cc1ccc(NS(=O)(=O)c2ccc(NC(=O)N3CCCCC3)cc2)cc1, COc1ccc(OCC(=O)NS(=O)(=O)c2ccc(Cl)cc2)cc1, COc1ccc(C2c3c(ncn(CCN4CCOCC4)c3=N)Oc3ccc4ccccc4c32)cc1 (configuration not stated), C/C(CC(=O)NCc1ccco1)=N\NC(=O)c1ccc([N+](=O)[O-])cc1Cl, CC1CCC/C(=C\Nc2ccccc2C(=O)O)C1=O (configuration not stated), CCN(C(=O)COC(=O)c1cc(-c2cccs2)nc2ccccc12)C1CCS(=O)(=O)C1 (configuration not stated), CCCCCc1ccc(OCCOCCn2c[n+](C)c3ccccc32)c(CCCCC)c1, CCSCCOC(=O)C1=C(C)NC(=O)NC1c1ccccc1 (configuration not stated), COc1ccc(OC)c(/C=N/c2c(-c3ccc(O)c(OC)c3)nc3ccccn23)c1, Cc1cc(N2CCN(C(c3ccccc3)c3ccccc3)CC2)n2ncnc2n1, COc1cccc(-c2c(C(=O)N/N=C/c3sccc3C)nnn2-c2nonc2N)c1, CSc1ccc(C(=O)C2CCCN(C(=O)c3cccnc3SC)C2)cc1 (configuration not stated), COc1cccc2sc3ccc(C#CC4(O)CCCCC4)cc3c(=O)c12, O=C(O)CCCC[C@@H]1SC[C@@H]2NC(=O)N[C@@H]21, CC1(c2nnc(-c3cccc(Cl)c3)o2)CC(c2cccc(F)c2)=NO1 (configuration not stated), CCn1nnnc1SCC(=O)Nc1nc(C)c(C)s1, CC(=O)N[C@@H](C)c1nc2ccccc2n1CCCN1CCN(c2nc(-c3ccc(C)cc3)cs2)CC1, CCCC(=O)N1CCN(c2ccc(NC(=O)c3cc4ccccc4o3)cc2Cl)CC1, CC(C)N1CCN(Cc2ccc(OCc3ccccc3)cc2)CC1CCO (configuration not stated), CC(CCc1ccccc1)NCC(O)c1ccc(O)c(C(N)=O)c1 (configuration not stated), CCN(CC)CCN(Cc1cc2cc3c(cc2[nH]c1=O)OCO3)C(=S)NCc1ccco1, CN(C)S(=O)(=O)c1ccc(NC(=O)/C=C/c2ccccc2Cl)cc1, CCNC(=S)NNC(=O)CCn1cc(C)cn1, CN(C)c1ccc(/C=N/NC(=O)CNC(=O)c2ccco2)cc1, CC(C)c1ccc(NC(=O)COc2nncc3ccccc23)cc1, CSc1ccc(/C=C/C(=O)OCC(=O)NC(C)C)cc1, CCCCCCCCCCOC(=O)Cn1c(COc2ccc(C)cc2)[n+](C)c2ccccc21, CCn1cc(/C=C(\NC(=O)c2ccccc2Cl)C(=O)N2CCOCC2)c2ccccc21, CC(C)c1c(C(=O)N/N=C/c2cccc3ccccc23)nnn1-c1nonc1N
